test: probe aWnt5a binding to arrayed compounds – biochemical, biotinylated probe, 635/667 nm fluorescence, primary screen (AID 1113); conditions: small-molecule microarray, higher = more signal;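 note: score merges 667 nm fluorescence intensity with signal-to-noise per printed feature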

Q: With `COC(=O)[C@H]1N=C(c2ccc(OCCCO)cc2)O[C@H]1c1ccccc1CN=[N+]=[N-]` as the compound, how does the composite z-score read?
A: Its composite z-score is 0.0495.

Q: For `C[N+](C)(C)CCCCNC(=O)[C@H]1C[C@H]2C(=O)NCC(=O)N2[C@H]1c1ccc(O)cc1`, which composite z-score is on record?
A: The composite z-score was -0.103.

Q: With `CN(C)CCCCCCNC(=O)[C@@H]1C[C@@H]2C(=O)NCC(=O)N2[C@@H]1c1ccc(O)cc1` as the compound, how does the composite z-score read?
A: The composite z-score was 0.0785.

Q: With `COc1ccc(C#Cc2ccc3c(c2)[C@]2(C(=O)N3)[C@H](c3ccc(OCCO)cc3)N3[C@H](c4ccccc4)[C@H](c4ccccc4)OC(=O)[C@H]3[C@@H]2C(=O)N2CCN(c3ncccn3)CC2)cc1` as the compound, how does the composite z-score read?
A: The composite z-score was -0.252.

Q: For `[N-]=[N+]=NCc1ccccc1[C@H]1OC(c2ccc(OCCCO)cc2)=N[C@@]1(Cc1ccccc1)C(N)=O`, which composite z-score is on record?
A: The composite z-score was 0.283.

Q: Which composite z-score does the source give for `C#CCOC(=O)N[C@H](C=CCCCC)c1ccccc1` here?
A: Its composite z-score is -0.0888.

Q: Which composite z-score does the source give for `COc1cccc(C[C@H]2C[C@@H](CO[Si](C(C)C)(C(C)C)C(C)C)N3C(=O)[C@]4(C(C)=O)O[C@]23[C@H]2C(=O)N(C)C(=O)[C@H]24)c1` here?
A: Its composite z-score is -0.0721.

Q: For `C=C(COC)/C(=C/C[C@@H](OC(=O)c1ccncc1)c1cccc(OCCO)c1)c1cc(C(=O)OC)ccc1OC`, which composite z-score is on record?
A: The composite z-score was 0.115.

Q: Which composite z-score does the source give for `C[N+](C)(C)CCCC[C@@H]1NC(=O)[C@@H]2C[C@H](C(=O)NCCCCCNC(=O)CS)[C@H](c3cccc(OCCO)c3)N2C1=O` here?
A: The composite z-score was -0.0478.

Q: With `CCCCCCCCCCC(O)C1C=CC2C(=O)NC(=O)C2N1Nc1ccccn1` (stereo not drawn) as the compound, how does the composite z-score read?
A: Its composite z-score is -0.0566.

Q: With `CCOC(=O)C[C@H]1[C@H](OC(=O)c2ccc(C(=O)c3ccccc3)cc2)[C@@H](NC(=O)C2CCCCC2)c2cc(OCCCO)ccc2N1C(=O)Cc1ccc(OC)cc1` as the compound, how does the composite z-score read?
A: The composite z-score was -0.0907.

Q: For `COc1ccc([Si](C)(C)[C@@H]2[C@@H](CCO)O[C@]3(C(=O)N(Cc4ccc(N5C(=O)c6ccccc6Oc6ccccc65)cc4)c4ccccc43)[C@H]2C)cc1`, which composite z-score is on record?
A: The composite z-score was -0.0643.

Q: For `O=C1O[C@@H](c2ccccc2)[C@@H](c2ccccc2)N2[C@@H](c3ccc(O)cc3)[C@]3(C(=O)Nc4ccc(C#CC5(O)CCCCCC5)cc43)[C@@H](C(=O)N3CCN(c4ncccn4)CC3)[C@H]12`, which composite z-score is on record?
A: Its composite z-score is -0.0721.

Q: Which composite z-score does the source give for `COCCCNC(=O)[C@@]1(C)c2ccccc2C(=O)N(c2ccc(C)cn2)[C@H]1c1ccc(CO)cc1` here?
A: The composite z-score was -0.172.

Q: With `COc1ccc([Si](C)(C)[C@H]2[C@H](CCO)O[C@@]3(C(=O)N(Cc4cccc(N5CCOC5=O)c4)c4ccccc43)[C@@H]2C)cc1` as the compound, how does the composite z-score read?
A: Its composite z-score is -0.101.

Q: Which composite z-score does the source give for `O=C(N1CCOCC1)[C@@]1(CCS(=O)(=O)c2ccccc2)COC(c2ccc(OCCCO)cc2)=N1` here?
A: Its composite z-score is -0.124.

Q: With `COCCOC(=O)N1C(=O)[C@@]2(c3cc(C#Cc4ccc(OC)cc4)ccc31)[C@H](C(N)=O)[C@H]1C(=O)O[C@H](c3ccccc3)[C@H](c3ccccc3)N1[C@@H]2c1ccc(OCCO)cc1` as the compound, how does the composite z-score read?
A: Its composite z-score is -0.0512.

Q: Which composite z-score does the source give for `C=C[C@H](C)[C@H](OC(=O)Nc1ccc(SC)cc1)c1ccc(O)c2ccccc12` here?
A: Its composite z-score is -0.325.

Q: For `C=C(CCCC)/C(=C/C[C@H](OC(=O)c1ccncc1)c1ccc(CO)o1)c1cc(C(=O)OC)ccc1OC`, which composite z-score is on record?
A: The composite z-score was -0.196.

Q: With `CN1C(=O)C2C=CC(C(O)c3cccc4ccccc34)N(NC(=O)OC(C)(C)C)C2C1=O` (stereo not drawn) as the compound, how does the composite z-score read?
A: The composite z-score was -0.0512.

Q: Which composite z-score does the source give for `COc1cc2c(cc1OC)CN(C(=O)[C@@H]1[C@H]3C(=O)O[C@H](c4ccccc4)[C@H](c4ccccc4)N3[C@H](c3ccc(OCCO)cc3)[C@@]13C(=O)Nc1ccc(C#CCCO)cc13)CC2` here?
A: The composite z-score was 0.265.

Q: For `NCCCCCCNC(=O)[C@H]1C[C@H]2C(=O)N3CCC[C@H]3C(=O)N2[C@H]1c1ccc(O)cc1`, which composite z-score is on record?
A: The composite z-score was 0.15.

Q: With `C[C@H]1NC(=O)C([C@@H](C)OCc2ccccc2)NC(=O)[C@@]23C(=O)N[C@@H](Cc4ccccc4)C2[C@H](C)[C@@]2(C)O[C@H]2C3/C=C/CC/C=C/CNC1=O` (stereo partly drawn) as the compound, how does the composite z-score read?
A: Its composite z-score is 0.0919.

Q: Which composite z-score does the source give for `O=C1O[C@@H](c2ccccc2)[C@@H](c2ccccc2)N2[C@@H](c3ccc(O)cc3)[C@]3(C(=O)Nc4ccc(C#CC5=CCCCC5)cc43)[C@@H](C(=O)Nc3nc4ccccc4s3)[C@H]12` here?
A: Its composite z-score is 0.428.

Q: Which composite z-score does the source give for `CC(C)(C)N1CC=CC23O[C@@H]4C=CCCOC(=O)C4[C@H]2C(=O)N(CCCO)[C@@H]3C1=O` (stereo partly drawn) here?
A: The composite z-score was -0.172.

Q: With `CN(C)CCCCNC(=O)[C@H]1C[C@H]2C(=O)N[C@@H](CCCC[N+](C)(C)C)C(=O)N2[C@H]1c1cccc(OCCO)c1` as the compound, how does the composite z-score read?
A: Its composite z-score is -0.0792.

Q: With `CCCCC(CC)C(O)C1C=CC2C(=O)NC(=O)C2N1Nc1ccccn1` (stereo not drawn) as the compound, how does the composite z-score read?
A: Its composite z-score is 0.0919.

Q: With `C[N+](C)(C)CCCCCCNC(=O)[C@@H]1C[C@@H]2C(=O)NCC(=O)N2[C@@H]1c1cccc(OCCO)c1` as the compound, how does the composite z-score read?
A: The composite z-score was -0.18.

From PubChem BioAssay
